Measurements taken from the supplement of paper PMC12350171.
Where a name gives a salt, the structure may show the parent alone.

Legend:
Settings in all cases: 20 µM
[1] = test system: Haemophilus parainfluenzae; assay: growth AUC normalised to DMSO control (fraction of control); higher = less growth inhibition, active = hit call of the paper
How it was run: (§1)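 Pathogens were passaged twice under anaerobic conditions, then inoculated into pre-reduced mGAM plates at a starting OD578 of 0.01, with compound at 20 μM and 1% DMSO, and sealed with breathable membranes. For Haemophilus parainfluenzae, the medium was supplemented with hemin and NAD. OD578 was read every hour for 24 h in three biological replicates. Growth-curve AUC was calculated by the trapezoidal rule up to the exponential-to-stationary transition and normalised to DMSO controls on the same plate.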

[2] = test system: Salmonella enterica typhimurium; assay: as above
How it was run: as §1

[3] = test system: Shigella flexneri; assay: as above
How it was run: as §1

[4] = test system: Vibrio cholerae; assay: as above
How it was run: as §1

[5] = test system: Yersinia pseudotuberculosis; assay: as above
How it was run: as §1

[6] = test system: P. vulgatus RND KO; assay: growth AUC normalised to DMSO control (median) (fraction of control); higher = less growth inhibition, active = hit call of the paper
How it was run: (§2)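 After two overnight anaerobic passages, strains were inoculated at OD578 0.01 into mGAM in 96-well plates containing approved-drug library compounds at 20 μM and 1% DMSO. Growth was followed by reading OD578 hourly for 24 h within an anaerobic incubator. Area under the curve, taken by the trapezoidal rule up to the start of stationary phase, was normalised to same-plate vehicle wells, and the median of three biological replicates is listed.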

[7] = test system: P. vulgatus WT; assay: as above
How it was run: as §2

[8] = test system: S. enterica typhimurium WT; assay: as above
How it was run: as §2

[9] = test system: S. enterica typhimurium tolC KO; assay: as above
How it was run: as §2

Measured: growth AUC normalised to DMSO control
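For growth AUC normalised to DMSO control (median) in this document: active when median AUC fell below 0.1.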

CCCC[N+]1(C)[C@@H]2C[C@@H](OC(=O)[C@H](CO)c3ccccc3)C[C@H]1[C@@H]1O[C@@H]12 (stereo not given in full) [N-Butylscopolammonium bromide]
inactive: [1] 1 | [2] 1 | [3] 0.993 | [4] 1.01 | [5] 1.02 | [6] 1 | [7] 1 | [8] 1 | [9] 0.995

C[C@]12CCC(=O)C=C1C=C[C@@H]1[C@@H]2CC[C@@]2(C)[C@H]1CC[C@@]2(O)CCC(=O)O [Canrenoic acid potassium salt]
inactive: [1] 0.979 | [2] 0.993 | [3] 0.97 | [4] 1.02 | [5] 0.983 | [6] 1.01 | [7] 0.996 | [8] 1.01 | [9] 1

C[C@]12CCC(=O)C=C1CC[C@@H]1[C@@H]2C(=O)C[C@]2(C)C(=O)CC[C@@H]12 [Adrenosterone]
inactive: [1] 1.01 | [2] 0.996 | [3] 1.01 | [4] 1 | [5] 0.993 | [6] 0.986 | [7] 1.02 | [8] 1.01 | [9] 0.992

CC(O)(CS(=O)(=O)c1ccc(F)cc1)C(=O)Nc1ccc(C#N)c(C(F)(F)F)c1 (stereo not given) [Bicalutamide]
inactive: [1] 1.12 | [2] 1.05 | [3] 1.08 | [4] 1.1 | [5] 1.01 | [6] 0.982 | [7] 0.988 | [8] 1.01 | [9] 0.954

COC[C@@H](NC(C)=O)C(=O)NCc1ccccc1 [Lacosamide]
inactive: [6] 0.998 | [7] 1 | [8] 0.987 | [9] 1

CCn1cc(C(=O)O)c(=O)c2cc3c(cc21)OCO3 [Oxolinic acid]
inactive: [6] 0.951 | [7] 0.922
active: [1] 0.0639 | [2] 0.0132 | [3] 0.0542 | [4] 0.0353 | [5] 0.0367 | [8] 0.0291 | [9] 0.0105

Nc1ccncc1 [Dalfampridine]
inactive: [6] 1 | [7] 1.03 | [8] 1.02 | [9] 0.995

CC(C)(C)NCC(O)c1ccccc1Cl (stereo not given) [Tulobuterol Hydrochloride]
inactive: [6] 1.01 | [7] 1 | [8] 0.995 | [9] 0.989

Cc1cccc(C)c1NC(=O)CN1CCCC1=O [Nefiracetam]
inactive: [6] 1.01 | [7] 1.01 | [8] 1 | [9] 1

COc1ccc(C(=O)N2CCCC2=O)cc1 [Aniracetam]
inactive: [1] 0.993 | [2] 1 | [3] 0.998 | [4] 1.01 | [5] 0.972 | [6] 0.996 | [7] 1.01 | [8] 0.995 | [9] 0.997
